# Compound activity as filed in PubChem BioAssay.
# Rows were chosen to be rich in hits. Some 3.2% of all compounds tested hit in one or more screens of this group.
# RE007 growth inh = qHTS Assay for Inhibitors of the HIV-1 protein Vpr. S. pombe RE007 Vpr strain, BacTiter-Glo ATP luminescence, 24 h. Potency, µM (doses to about 92.2 µM), inactives show at the top dose activity change, negative = less growth, hits mostly inhibitors. hit rate 0.21% among 360,000. AID 651644, 2012; active means well fitted falling curve with a large enough effect; inconclusive means small, poorly fitted or top-dose-only effect; inactive means no such curve, though single readings can be large or run the other way; further: nearly all actives have a fitted effect of over 50% in size
#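 Fission yeast strain RE007, carrying one chromosomally integrated HIV-1 vpr copy, was seeded at OD 0.01 in PMG+AL medium with 23 nL pinned compound. After 24 h at 30 °C and 99% humidity, viability was read by BacTiter-Glo luminescence.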
# AmpC inh detg = qHTS Inhibitors of AmpC Beta-Lactamase (assay with detergent). P00811. AmpC hydrolysis of nitrocefin, absorbance 480 nm, 0.01% Triton. Potency, µM (series often up to 114 µM), for the others: at the top dose activity change, negative = inhibition, most hits filed as inhibitors. hit rate 0.041% among 370,000. AID 485294, 2010;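 further: 0% = no-compound wells and -100% = no-enzyme wells; nearly all actives have a fitted effect of over 25% in size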
# Target sequence (P00811 whole entry, looked up): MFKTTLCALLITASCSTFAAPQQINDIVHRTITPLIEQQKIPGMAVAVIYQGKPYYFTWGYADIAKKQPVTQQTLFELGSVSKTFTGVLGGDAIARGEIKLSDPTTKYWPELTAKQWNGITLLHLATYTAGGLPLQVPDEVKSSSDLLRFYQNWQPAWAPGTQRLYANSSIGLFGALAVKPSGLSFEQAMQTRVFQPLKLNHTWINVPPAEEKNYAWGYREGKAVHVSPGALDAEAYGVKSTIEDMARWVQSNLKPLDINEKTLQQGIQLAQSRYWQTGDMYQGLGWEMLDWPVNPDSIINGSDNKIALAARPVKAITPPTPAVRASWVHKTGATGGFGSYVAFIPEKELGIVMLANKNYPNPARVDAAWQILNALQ
#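 20 mM phosphate pH 7.0 + 0.01% (detergent screen) or 0.0001% Triton X-100; 5.3 nM AmpC reagent; cpd preinc 15 min RT; nitrocefin (800 uM stock) to start; A480 q20 s × 4 min; Activity was normalised to no-enzyme and no-compound control wells.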
# AmpC no deterg = qHTS Inhibitors of AmpC Beta-Lactamase (assay without detergent). AID 485341, 2010. hit rate 0.52% among 330,000. Potency, µM (series often up to 57.1 µM), for inactives: at the top dose activity change, negative = inhibition, actives largely listed as inhibitors. AmpC nitrocefin hydrolysis, absorbance 480 nm, 0.0001% Triton;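 further: plate controls were no compound for no effect and no enzyme for full effect; nearly all actives have a fitted effect of over 20% in size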
#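 20 mM phosphate pH 7.0 + 0.01% (detergent screen) or 0.0001% Triton X-100; 5.3 nM AmpC reagent; cpd preinc 15 min RT; nitrocefin (800 uM stock) to start; A480 q20 s × 4 min; Activity was normalised to no-enzyme and no-compound control wells.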
# AMA1-RON2 inh = qHTS for Inhibitors of AMA1-RON; Towards Development of Antimalarial Drug Lead: Primary Screen. Plasmodium falciparum AMA1 (3D7) - RON2 peptide interaction. hit rate 0.2% among 360,000. Potency, µM (highest dose often 58.2 µM), for the others: at the top dose activity change, negative = inhibition, usual class: inhibitors. AlphaScreen AMA1-biotinylated RON2 peptide binding;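 further: 0% = vehicle wells and -100% = peptide control; nearly all actives have a fitted effect of over 45% in size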
#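 AMA1 (3D7) with his tag at 25 nM final met compounds first, then biotinylated RON2 peptide at 25 nM; detection used donor plus acceptor beads, 10 µg/mL apiece, read by AlphaScreen after 30 min at room temperature.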
# Sm TGR inh = qHTS Assay for the Inhibitors of Schistosoma Mansoni Peroxiredoxins. Potency, µM (series often up to 114 µM), for inactives: at the highest dose activity change, negative = inhibition, hits mostly inhibitors. purified TGR, DTNB reduction, TNB absorbance 405 nm. hit rate 3% among 360,000. Schistosoma mansoni thioredoxin glutathione reductase (TGR), Q962Y6. AID 485364, 2010; further: nearly all actives have a fitted effect of over 60% in size
#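 Kinetic colorimetric format: TGR-catalysed, NADPH-driven DTNB reduction monitored via TNB absorbance. Enzyme dispensed at 20 nM; compound exposure 15 min at room temperature before reaction start.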
# Numbers without * were called inactive; ? = inconclusive; . = no result given; [ ] = another dose, or the depositor's remark. Unless noted, the call rests on the fitted dose curve; in most records, active means well fitted curve in the direction sought with a large enough effect; inconclusive means small, poorly fitted or top-dose-only effect, or another doubt; inactive means no such curve, though single readings can be large; an effect the other way counts as inactive or inconclusive. Unless noted, on the % scale 0 is the no-effect control and ±100 the full control effect; potency means the concentration at half of the fitted maximal effect.
SMILES,RE007 growth inh,AmpC inh detg,AmpC no deterg,AMA1-RON2 inh,Sm TGR inh
Cc1oc(-c2ccccc2F)nc1CS(=O)CC(=O)N1CCC2(CC1)OCCO2 (centres undefined),11%[3.69 µM],-2%,0%,-15%,28µM*
COc1ccc(C(=O)c2no[n+]([O-])c2C(=O)c2ccc(OC)cc2)cc1,?,1%,-14%,-3%,0.35µM*
COc1ccc(NC(=O)CNC(=O)Cn2ccc3ccccc3c2=O)cc1OC,.,12%,.,.,23%
COc1cccc(CNC(=O)C2CCN(c3nnc(-n4c(C)ccc4C)s3)CC2)c1,.,19%,.,.,?
CC1CCc2nn(CC(=O)NCCC3=CCCCC3)cc2C1 (centres undefined),-26%,?,0.56µM*,5%,-8%
COc1ccc(C[C@H]2CN3C(=NC[C@H]3C)N2CCNC(=O)c2ccc(C)c(Br)c2)cc1,-4%,5%,28%,-3%,1%
O=c1n(Cc2ccc(Cl)cc2)nc2n1-c1ccccc1OC2,.,-2%,.,.,3%
CCOc1ccc(CCNC(=O)c2cc3c(=O)oc4ccc(C)cc4c3s2)cc1OCC,.,-9%,.,.,-8%
CCC(=O)Nc1ccc(N2CCC(C)CC2)cc1,13%,-10%,-5%,-1%,-2%
Cc1ccc(OCCN2CCN(C)CC2)c([N+](=O)[O-])c1,4%,?,-15%,25µM*,0%
O=C(NC1CCCC1)c1cc(Nc2cccc(C(F)(F)F)c2)nc2ccccc12,.,-5%,.,.,2%
CCc1ccc(Nc2nnc(SCC(=O)Nc3sccc3C(N)=O)s2)cc1,11%,5%,16µM*,13%,1%
COC/C=C/C1=CC2=CC(=O)C(C)(OC(=O)c3ccco3)C(=O)C2=CO1 (centres undefined),.,-2%,25%,.,3.2µM*
Cc1cc(S(=O)(=O)N2CCCC(N(C)CCc3ccccn3)C2)c(C)cc1Cl (centres undefined),-12%,0%,177%,4%,45µM*
COc1ccc(S(=O)(=O)N2CCN(c3ccccc3OC)CC2)cc1-c1noc(C)n1,.,20%,.,.,4%
O=C(/C=C/c1ccccc1)c1ccc(NC2=NCCCS2)cc1,.,?,28µM*,-7%,-12%
CC(C(=O)O)N1C(=O)/C(=C/C=C/c2ccco2)SC1=S (centres undefined),11%,?,-37%,?,7.1µM*
O=C(NCCc1ccc(Cl)cc1)C1CCN(S(=O)(=O)c2ccc3[nH]ccc3c2)CC1,.,10%,.,.,0%
CNc1c([N+](=O)[O-])ncn1C,3%,-18%,-3%,25%,5%
CCC(=O)Nc1ccc(C(=O)CN2CCC(C)CC2)cc1,.,1%,-12%,.,32µM*
C=C(C)Cn1c(SCC(=O)Nc2ccccc2C)nc2sc3c(c2c1=O)CCCC3,.,-2%,.,.,-4%
Cc1ccc2nc(SCC(=O)NCc3ccco3)c(C#N)cc2c1,-1%,?,-45%,-10%,?
CC(=O)Nc1cccc(-c2ccnc3c2CC(C(=O)Nc2cccc(N(C)C)c2)O3)c1 (centres undefined),-21%,.,.,?,.
O=C(Cn1c(=O)sc2ccccc21)NCc1ccccn1,-2%,?,45µM*,14%,-1%
Cn1c2ccccc2c(=O)c2c(=O)n(Cc3ccco3)c(-c3ccc(Cl)cc3Cl)nc21,.,-12%,-42%,.,14µM*
SMILES,RE007 growth inh,AmpC inh detg,AmpC no deterg,AMA1-RON2 inh,Sm TGR inh
Cc1cccc(C(=O)Nc2ccc(C(=O)OCc3cc(=O)n4nc(C5CC5)sc4n3)cc2)c1,.,-2%,.,.,-1%
CCC(=O)OCCNc1cc(SCCC(=O)OC)c2nonc2c1[N+](=O)[O-],-11%,-8%,-4%,2%,6.3µM*
Cc1ccc(NC(c2nnc(-c3ccccc3)o2)c2ccccc2F)c(Cl)c1 (centres undefined),.,19%,.,.,9%
COc1ccc(N2CCC(CNC(=O)Nc3cccc(OC)c3)C2)cc1 (centres undefined),-1%,2%,13µM*,?,-27%
CC1CCN(CC(=O)c2cccc(C(F)(F)F)c2)CC1,-7%,0%,-1%,?,35µM*
O=C(NCc1ccc(Cl)cc1)C(=O)NCC(c1cccs1)S(=O)(=O)c1cccs1 (centres undefined),.,0%,.,.,?
COc1ccc2c(c1)C(=O)/C(=C/C=C/c1ccccc1)CC2,-14%,?,-56%,-27%,45µM*
C[C@H]1[C@H](NC(=O)C(=NOC(C)(C)C(=O)O)c2csc(N)n2)C(=O)N1S(=O)(=O)O,0%[18.4 µM],4µM*,5µM*,19%,-1%
O=C(O)c1ccc2nc(-c3ccccc3)c(-c3ccccc3)nc2c1,-10%,-10%,-14%,-1%,4%
Cc1ccc(C)c(NC(=O)C2C3C=CC(O3)C2C(=O)O)c1 (centres undefined),-3%,0%,-16%,3%,45µM*
O=S(=O)(c1ccccc1F)N(Cc1ccco1)Cc1nnc(-c2ccccc2Br)o1,15%,-10%,-9%,0%,16µM*
O=C1CC(c2ccco2)CC2=C1C1c3ccccc3C(=O)N1c1ccccc1N2 (centres undefined),2%,3%,-44%,-8%,35µM*
CC1CCC2(CC1)NC(=O)N(CC(=O)Nc1sc3c(c1C(N)=O)CCC3)C2=O (centres undefined),-3%,-11%,2%[11.4 µM],24%,40µM*
O=C(CCc1nc2cccnc2n1Cc1cccs1)Nc1cccc(C(F)(F)F)c1,.,11%,.,.,1%
COCCn1c(C)c(C)c(S(=O)(=O)c2ccccc2)c1N,10%,2%,6%,-10%,1µM*
CC(C)(O)C#Cc1ccc(C(=O)N2CCCC(CNS(=O)(=O)c3cccs3)C2)o1 (centres undefined),15%,0%,2%,10%,11µM*
O=C1c2cccc(Cl)c2C(=O)c2c1cccc2N1CCCC1,-35%,.,.,6.3µM*,.
Cn1cc(C(C[N+](=O)[O-])c2ccccc2)c2ccccc21 (centres undefined),0%,0%,-37%,-10%,-31%
CN1CCN/C1=C(/C(Cl)=C(Cl)Cl)[N+](=O)[O-],-3%,2%,2%,0%,1.1µM*
COc1ccc(OC(=O)COc2ccc(C)cc2)cc1,-1%,-5%,-32%,-3%,3%
Oc1cccc(C2c3[nH]c4ccccc4c3CCN2Cc2ccc3c(c2)CCO3)c1 (centres undefined),-18%,-2%,-48%,?,-2%[57.1 µM]
COc1cc(/C=C/C(=O)OCC(=O)Nc2oc(C)c3c(C)n[nH]c(=O)c23)ccc1OC(F)F,-14%,2%,?,22%,22µM*
CC(C)(C)C(=O)Nc1nc2c(s1)COc1ccccc1-2,-12%,?,0.71µM*,4%,-6%
CCOC(=O)c1ccc(NC(=O)C2C3C=CC(O3)C2C(=O)O)cc1 (centres undefined),.,-8%,-9%,.,56µM*
